Common to all, as to settings: mRNA level, 48 h; actives raise or lower the signal
Read-out in assay [1]: solute carrier (SLC22A1), SLC22A1 (gene 6580)
The assay can be described thus: LTEA_HepaRG_SLC22A1: Life Technologies and Expression Analysis (LTEA) Assay for solute carrier (SLC22A1) using HepaRG (AID 2283524). An outline of the steps:
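qRT-PCR readout (TaqMan, Fluidigm arrays) of SLC22A1 transcript, normalized to three housekeeping genes; bidirectional curve fit relative to 0.5% DMSO vehicle. Differentiated human HepaRG cells, 48 h chemical exposure, top concentration 100 uM, half-log steps, eight points.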

Read-out in assay [2]: NAD(P)H dehydrogenase [quinone] 1 (NQO1), NQO1 (gene 1728)
The assay can be described thus: LTEA_HepaRG_NQO1: Life Technologies and Expression Analysis (LTEA) Assay for NAD(P)H dehydrogenase [quinone] 1 (NQO1) using HepaRG (AID 2283526). In short, it runs like this: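 In this assay, gene expression is read by qRT-PCR after 48 h exposure of HepaRG cells to eight concentrations (max 100 uM, half-log) in 0.5% DMSO. Each chemical runs in duplicate, and activity is scored relative to vehicle.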

Read-out in assay [3]: Nuclear factor erythroid 2-related factor 2 (Homo sapiens) (UniProt Q16236)
Description: LTEA_HepaRG_NFE2L2: Life Technologies and Expression Analysis (LTEA) Assay for Nuclear factor erythroid 2-related factor 2 (NFE2L2) Transcription Factor using HepaRG (AID 2283527).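 For outcome: TaqMan qRT-PCR transcript level normalised to ACTB GAPDH and POLR2A housekeeping genes.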 In short, it runs like this: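 HepaRG, 48 h dosing, 8-pt half-log series from 100 uM in 0.5% DMSO, duplicates. Read-out: NFE2L2 mRNA by qRT-PCR (ACTB/GAPDH/POLR2A normalization). Bidirectional curve fit vs DMSO baseline.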

Read-out in assay [4]: succinate dehydrogenase complex iron sulfur subunit B (SDHB), SDHB (gene 6390)
Description: LTEA_HepaRG_SDHB: Life Technologies and Expression Analysis (LTEA) Assay for succinate dehydrogenase complex iron sulfur subunit B (SDHB) using HepaRG (AID 2283528). In short, it runs like this:
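Readout is SDHB transcript level by qRT-PCR, normalised to three housekeeping genes and fitted bidirectionally against 0.5% DMSO vehicle. Human HepaRG cells were treated for 48 h at up to 100 uM.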

Read-out in assay [5]: Signal transducer and activator of transcription 3 (Homo sapiens) (UniProt P40763)
Description: LTEA_HepaRG_STAT3: Life Technologies and Expression Analysis (LTEA) Assay for Signal transducer and activator of transcription (STAT3) using HepaRG (AID 2283529). An outline of the steps: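 HepaRG, 48 h exposure, 8-pt half-log series (top 100 uM), 0.5% DMSO vehicle, duplicates. Readout: STAT3 transcript by Fluidigm qRT-PCR, housekeeping-normalized; bidirectional fit vs DMSO baseline.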

Read-out in assay [6]: solute carrier (SLCO1B1), SLCO1B1 (gene 10599)
The assay can be described thus: LTEA_HepaRG_SLCO1B1: Life Technologies and Expression Analysis (LTEA) Assay for solute carrier (SLCO1B1) using HepaRG (AID 2283530). In short, it runs like this: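 Differentiated human HepaRG cells, plated 48 h, switched to serum-free induction medium and exposed in duplicate for 48 h to 8 half-log concentrations (top 100 uM) in 0.5% DMSO. SLCO1B1 mRNA by TaqMan qRT-PCR, normalized to ACTB/GAPDH/POLR2A.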

Read-out in assay [7]: sulfotransferase 2A1 (SULT2A1), SULT2A1 (gene 6822)
The assay can be described thus: LTEA_HepaRG_SULT2A1: Life Technologies and Expression Analysis (LTEA) Assay for sulfotransferase 2A1 (SULT2A1) using HepaRG (AID 2283531). An outline of the steps:
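Differentiated human HepaRG cells in serum-free induction medium were exposed for 48 h to eight half-log concentrations (top 100 uM, 0.5% DMSO). SULT2A1 mRNA was measured by qRT-PCR, normalized to ACTB, GAPDH and POLR2A, and fitted bidirectionally against DMSO.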

Read-out in assay [8]: Transforming Growth Factor (TGFB1), TGFB1 (gene 7040)
Description: LTEA_HepaRG_TGFB1: Life Technologies and Expression Analysis (LTEA) Assay for Transforming Growth Factor (TGFB1) Transporter using HepaRG (AID 2283533). In short, it runs like this: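 Differentiated human HepaRG cells in serum-free induction medium were exposed in duplicate for 48 h to eight concentrations (top 100 uM, half-log steps, 0.5% DMSO). TGFB1 mRNA was quantified by qRT-PCR, normalized to ACTB, GAPDH, POLR2A, and fitted bidirectionally against DMSO.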

Read-out in assay [9]: Pyruvate Dehydrogenase Kinase 4 (PDK4), PDK4 (gene 5166)
Description: LTEA_HepaRG_PDK4: Life Technologies and Expression Analysis (LTEA) Assay for Pyruvate Dehydrogenase Kinase 4 (PDK4) using HepaRG (AID 2283525). An outline of the steps: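 HepaRG (human liver line), 48 h chemical exposure, 8-pt half-log CRC top 100 uM, 0.5% DMSO vehicle, duplicates. Readout: TaqMan qRT-PCR of PDK4 mRNA, housekeeping-normalized; gain/loss fit relative to DMSO baseline.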

Read-out in assay [10]: Transforming Growth Factor (TGFA), TGFA (gene 7039)
The assay can be described thus: LTEA_HepaRG_TGFA: Life Technologies and Expression Analysis (LTEA) Assay for Transforming Growth Factor (TGFA) using HepaRG (AID 2283532). An outline of the steps: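 qRT-PCR read-out of TGFA transcript, normalized to three housekeeping genes, fitted bidirectionally against 0.5% DMSO baseline. Human HepaRG cultures received chemicals for 48 h at eight half-log concentrations, top 100 uM.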

Molecules are shown by their SMILES. The source made the active and inactive calls. Rule for the calls: active = hit-call score of the fitted dose curve at least 0.9, where 1 is the maximum; inactive = score below 0.9.

The text below walks through data of PubChem BioAssay (EPA / NIEHS).

As a reminder, the AC50 is the concentration giving half of the maximal activity seen.

Chain of Nuclear factor erythroid 2-related factor 2 (Homo sapiens) (Q16236 whole entry, looked up): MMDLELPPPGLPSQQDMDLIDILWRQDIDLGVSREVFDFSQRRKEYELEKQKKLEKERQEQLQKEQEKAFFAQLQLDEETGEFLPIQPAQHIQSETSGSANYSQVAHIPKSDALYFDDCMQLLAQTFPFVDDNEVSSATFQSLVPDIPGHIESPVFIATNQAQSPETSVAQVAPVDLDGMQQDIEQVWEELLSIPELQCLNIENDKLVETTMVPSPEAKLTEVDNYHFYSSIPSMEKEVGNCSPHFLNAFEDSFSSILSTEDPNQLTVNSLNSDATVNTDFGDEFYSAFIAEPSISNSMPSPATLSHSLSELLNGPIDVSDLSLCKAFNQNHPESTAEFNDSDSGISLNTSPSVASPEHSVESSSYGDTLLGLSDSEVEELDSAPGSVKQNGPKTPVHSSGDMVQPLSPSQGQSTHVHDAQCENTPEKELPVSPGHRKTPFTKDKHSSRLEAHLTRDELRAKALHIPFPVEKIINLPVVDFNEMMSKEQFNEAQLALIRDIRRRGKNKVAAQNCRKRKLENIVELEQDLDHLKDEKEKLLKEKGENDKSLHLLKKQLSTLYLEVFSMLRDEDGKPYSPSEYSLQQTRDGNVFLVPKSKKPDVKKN
Chain of Signal transducer and activator of transcription 3 (Homo sapiens) (P40763 whole entry, looked up): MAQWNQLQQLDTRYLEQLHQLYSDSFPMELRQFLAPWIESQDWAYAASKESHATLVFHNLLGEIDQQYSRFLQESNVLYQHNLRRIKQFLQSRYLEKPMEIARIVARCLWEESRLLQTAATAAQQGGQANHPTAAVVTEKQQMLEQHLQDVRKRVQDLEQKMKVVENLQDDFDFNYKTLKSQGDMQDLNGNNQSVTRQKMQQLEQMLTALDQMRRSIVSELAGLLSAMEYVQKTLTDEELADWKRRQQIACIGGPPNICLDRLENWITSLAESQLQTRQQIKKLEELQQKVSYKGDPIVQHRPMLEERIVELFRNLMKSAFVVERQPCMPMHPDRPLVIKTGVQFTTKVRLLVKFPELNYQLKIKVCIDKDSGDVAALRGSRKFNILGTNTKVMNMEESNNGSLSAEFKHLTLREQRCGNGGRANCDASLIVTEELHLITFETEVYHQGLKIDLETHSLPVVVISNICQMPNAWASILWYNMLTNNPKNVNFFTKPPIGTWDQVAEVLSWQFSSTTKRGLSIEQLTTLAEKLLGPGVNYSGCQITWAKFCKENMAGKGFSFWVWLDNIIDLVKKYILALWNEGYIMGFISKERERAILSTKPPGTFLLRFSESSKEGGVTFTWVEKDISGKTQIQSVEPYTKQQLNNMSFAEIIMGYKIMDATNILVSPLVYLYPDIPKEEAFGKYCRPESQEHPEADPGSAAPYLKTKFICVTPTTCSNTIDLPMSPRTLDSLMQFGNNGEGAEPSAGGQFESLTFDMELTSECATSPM

For the molecule `C[C@]12CC[C@@H]3c4ccc(O)cc4C[C@@H](CCCCCCCCCS(=O)CCCC(F)(F)C(F)(F)F)[C@H]3[C@@H]1CC[C@@H]2O` (stereo partly specified), the AC50 was 14.5 µM (active) in assay [1]; 0.0555 µM (active) in assay [2]; 11.6 µM (active) in assay [4]; 25 µM (active) in assay [6]; 24.9 µM (active) in assay [7]; 0.121 µM (active) in assay [8]. The result in assay [3] and in assay [5] was inactive.

For the molecule `CCN(Cc1c(F)cccc1Cl)c1c([N+](=O)[O-])cc(C(F)(F)F)cc1[N+](=O)[O-]`, the AC50 was 29.6 µM (active) in assay [1] and 50 µM (active) in assay [3]. The result in assay [2], in assay [4], in [5], in assay [6], in assay [7] and in assay [8] was inactive.

As for `CCCCCCC(C)OC(=O)COc1nc(F)c(Cl)c(N)c1Cl` (stereo unspecified), the outcome in [1], in assay [2], in assay [3], in [4], in assay [5] and in assay [6] was inactive. The molecule was called inactive in assay [7] and in assay [8].

As for `CCOC(=O)C(C)Oc1ccc(Oc2cnc3cc(Cl)ccc3n2)cc1` (stereo unspecified), the AC50 in [1] is 17.2 µM (active); in assay [9], 70 µM (active). For the same molecule, the result in [2], in [3], in [4], in [5], in assay [6] and in assay [8] was inactive.

In the case of `C#CCOC(=O)[C@@H](C)Oc1ccc(Oc2ncc(Cl)cc2F)cc1`, the molecule was called inactive in assay [1], in assay [2], in assay [3], in assay [4], in assay [5] and in [6]. Besides, the molecule was classed as inactive in [7] and in assay [8].

On to `O=C(c1ccccc1)C1CCCCC1`, for which the outcome in assay [1], in [9], in [2], in [3], in [4] and in assay [5] was inactive. Also, the molecule was classed as inactive in [6] and in assay [8].

In the case of `CSC(=O)c1cccc2nnsc12`, the molecule was called inactive in [1], in assay [9], in assay [2], in assay [3], in assay [4] and in assay [5]. Besides, the molecule was called inactive in [6] and in assay [8].

For `C#C[C@]1(O)CC[C@H]2[C@@H]3CCC4=CC(=O)CC[C@@H]4[C@H]3CC[C@@]21CC`, the outcome in assay [1], in assay [2], in assay [3], in assay [4], in assay [5] and in assay [8] was inactive. For the same molecule, the values for the AC50 in [9] and in [6] were 0.442 µM (active) and 0.0325 µM (active), respectively.

As for `COC(=O)c1ccccc1C(=O)O`, the result in assay [1], in assay [9], in [2], in assay [3], in assay [4] and in assay [5] was inactive. The molecule was called inactive in assay [6], in assay [7], in [10] and in assay [8].

As for `O=C(O)C1(C(=O)Nc2ccc(Cl)cc2Cl)CC1`, the AC50 in assay [1] is 74.3 µM (active); in assay [9], 7.18 µM (active); in assay [4], 78.4 µM (active); in [6] it was 77.1 µM (active). In addition, the result in [2], in assay [3], in assay [5] and in [8] was inactive.

`c1ccc2[nH]c(-c3cscn3)nc2c1`: the molecule was called inactive in assay [1], in assay [2], in assay [4], in [5], in assay [6] and in [10]. The concentration at half-maximal activity (AC50) was 15.8 µM (active) in assay [9] and 50 µM (active) in assay [3].

Consider `COC(=O)CSc1cc(N=c2sc(=O)n3n2CCCC3)c(F)cc1Cl`, for which the outcome in assay [1], in assay [2], in assay [3], in [4], in assay [5] and in assay [6] was inactive. Moreover, the call in [7] and in assay [8] was inactive.

Regarding `CCCCCOC(=O)COc1cc(N2C(=O)C3=C(CCCC3)C2=O)c(F)cc1Cl`, the result in assay [1], in assay [9], in [2], in [3], in assay [4] and in [5] was inactive. Also, the outcome in [6] and in assay [8] was inactive.
